According to PubChem BioAssay AID493085 (Broad Institute, 2011):
Hit rate of the full screen: of about 2,400 compounds, about 360 (15%) were called active. Another 5% or so got no clear call; they are omitted.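 Rule for the calls: active = falling-signal curve with half-maximal concentration at or below ten times the top tested dose; inconclusive = flat fit at 30 to 70% inhibition, or poor fit; inactive = signal rise, flat within 30%, or potency beyond limit.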 The list is a sample of the results. Measured potencies and affinities stand elsewhere.

Assay: Tet-On RFP internal-standard readout, HSF1 screen, dose response, cell-based, NIH3T3 R4, HSE-GFP and Tet-On RFP, cherry-pick, set 3 (AID 493085);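 note: cells heat shocked 2 h at 42 °C with doxycycline to induce reporters; 0% = neutral control wells and -100% = didemnin B control at 400 nM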
Settings: NIH3T3 R4 HSE-GFP/Tet-RFP reporter, fluorescence, 48 h; series mostly up to 19.5 µM; activity change, negative = inhibition: at the top concentration

Activity change, negative = inhibition, inactive:
CCOc1c(C)cc(S(=O)(=O)NCc2cccnc2)c(C)c1C -2.75%, Cc1ccc(C(=O)Nc2ccc(C(=O)O)cc2NC(=O)c2ccc(C)cc2)cc1 -8.11%, CCOc1ccc(OCc2cccc(C(=O)O)c2)cc1 -1.67%, COc1ccc(C(=O)Nc2ccc(OCc3ccccc3)cc2)cc1[N+](=O)[O-] 20.1%, CCCCN(C)C(=O)CCC(=O)Nc1ccc2nc(N3CCN(C)CC3)cc(C)c2c1 0.044%, CC(C)CC(NC(=O)C1CCCN1C(=O)[C@@H](C)NC(=O)OCc1ccccc1)C(=O)NCC(N)=O (some centres undefined) -0.054%, CC(=O)c1ccc(NC(=O)C(C)n2nc(-c3ccccc3)c3cc(Cl)ccc32)cc1 (centres undefined) -1.25%, CC1Cc2ccccc2N1C(=O)C12CCC(C)(C(=O)C1)C2(C)C (centres undefined) -7.93%, O=S(=O)(/N=C(/c1ccccc1Cl)N1CCOCC1)c1ccccc1 -5.16%, O=C(c1cc(Cl)ccc1Cl)N1CCOCC1 -1.28%, COc1cc(SC)ccc1C(=O)NCC1CCCO1 (centres undefined) -2.99%, COCC(C)NC(=O)c1ccc2nc(-c3ccccc3)c(-c3ccccc3)nc2c1 (centres undefined) 2.21%, CCn1cc(S(=O)(=O)Nc2ccc3c(c2)OCCO3)cn1 36.6%, Cc1nc(SCC(=O)NCC2CCCO2)[nH]c(=O)c1C (centres undefined) 0.854%, O=C(N1CCCCC1)N1CCN(S(=O)(=O)c2ccccc2)CC1 -7.11%, O=C(Cc1ccccc1F)Nc1ccc(S(=O)(=O)N2CCCCC2)cc1 -1.75%, C=CCNC(=S)Nc1sc2c(c1C#N)CCCC2 -6.78%, CCOc1ccc(NC(=S)N(CCc2ccncc2)C(C)C)cc1 0.037%, Cc1ccc([N+](=O)[O-])c(OCCCN2CCC(Cc3ccccc3)CC2)c1 0.591%, COc1cc(NC(=O)Cn2ncc(Cl)c(Cl)c2=O)c(C)cc1[N+](=O)[O-] -74.7%, O=C(OCn1ncc(Cl)c(Cl)c1=O)c1ccccc1Cl 19.6%, CCCNC(=O)NC1C(NC(=O)NCCC)N(C)C(=O)N1C (centres undefined) -1.63%, CCc1ccc(NC(=O)C2C3CCC(O3)C2C(=O)O)cc1 (centres undefined) 5.37%, Cc1ccc(S(=O)(=O)N(C)c2ccccc2C(=O)NC2CCCC2)cc1 -7.71%, S=c1[nH]nc(-c2cnccn2)n1-c1ccccc1 -8.92%, Cc1ccc(NC(=O)COC(=O)Cn2cnc3ccccc32)cc1S(=O)(=O)N(C)C -0.192%, O=C(Nc1ccc2[nH]ncc2c1)c1ccccc1Cl -0.069%, CC(C)c1ccc(/C=N/Nc2ccc(C(=O)O)cc2)cc1 10.4%, N#C/C(=C\Nc1ccc2cn[nH]c2c1)c1nc(-c2ccccc2)cs1 3.6%, O=C(O)c1ccc(N/N=C/c2ccc(OC(=O)c3ccccc3Cl)cc2)cc1 -3.02%, CCOC(=O)c1ccc(Cl)c(NC(=O)c2cccnc2)c1 -3.1%, CCc1ccc(NC(=O)CSc2ccc(-c3cccnc3)nn2)cc1 4.37%, O=C(NC(=S)Nc1ccc2oc(=O)ccc2c1)c1cc2ccccc2o1 15.4%, Cc1ccc(NC(=O)c2cc(NC(=O)c3ccco3)ccc2N2CCOCC2)cc1 -3%, O=c1c2c3c(sc2nc(NCCOCCO)n1Cc1ccco1)CCCCC3 10.9%, COc1ccc(NC(=O)c2cc3cc(OC)ccc3oc2=N)cc1 -4.04%, COc1cccc(/C=C/C(=O)NCc2ccc3c(c2)OCO3)c1 -6.73%, CCOC(=O)/C(C#N)=C/c1cc(C)n(-c2ccccc2)c1C -2.19%, Cc1cccc(NC(=O)c2sc(-c3ccccc3)nc2-c2ccc([N+](=O)[O-])cc2)c1 -7.95%, OC1(c2ccc(Br)cc2)CCN(Cc2cccc(Br)c2)CC1 -3.81%, Cn1ccnc1SCC(=O)N(C1CCCCC1)C1CCCCC1 -3.07%, COc1cc(C(=O)N(C)C2CCCN(Cc3ccccc3F)C2)cc(OC)c1OC (centres undefined) 3.93%, CS(=O)(=O)N(CC(=O)O)c1ccc(C23CC4CC(CC(C4)C2)C3)cc1 7.89%, O=C(CCC1CCCNC1)c1ccccc1 (centres undefined) 4.57%, CC(=O)c1cnn(-c2c(Cl)cc(Cl)cc2Cl)c1C 2.88%, CC(C)Oc1ccc(C(=O)O)cc1 -1.52%, NC(=O)c1ccsc1NC(=O)C1CCCCC1 3.52%, COC(=O)c1cccc(N2C(=O)C3CC=CCC3C2=O)c1 (centres undefined) -7.46%, COc1ccc(C(=O)Nc2ccccc2C(=O)N/N=C/c2ccc(O)c(OC)c2)cc1 -5.62%, O=C(N/N=C/c1ccc(F)cc1)c1ccc(OCc2ccccc2)cc1 -6.34%, O=C(N/N=C/c1cc([N+](=O)[O-])ccc1O)c1ccncc1 -7.98%, CCOc1cc(N2CCOCC2)c(OCC)cc1NC(=O)c1cc(-c2ccco2)nc2ccccc12 -12.4%, COC(=O)[C@H](C)NC(=O)NCCC1=CCCCC1 -2.47%, Cc1ccc(C(=O)/C=C/Nc2ccccn2)cc1 -0.009%, COC(=O)c1nn(-c2cccc(C(F)(F)F)c2)c(=O)cc1Sc1ccccn1 -0.462%, CCCCOc1ccc(C2C(=O)N(C3CCCCC3)CC(=O)N2CC2CCCO2)cc1 (centres undefined) 3.16%, CC(C)(C)N=C1NN=C(c2ccc(Cl)cc2)CS1 -0.077%, CCOC(=O)c1c(C)[nH]c(C2=NNC(=Nc3cccc(Cl)c3)SC2)c1C 6.15%, CC(C)(C)c1ccccc1NC(=O)NC1CCN(Cc2c(F)cccc2Cl)CC1 6.36%, COc1ccccc1NC1=C(Cl)C(=O)N(C2CCCCC2)C1=O -7.56%, CCOC(=O)Cc1csc(NC(=O)c2sc3nc4ccc(CC)cc4cc3c2N)n1 0.721%, O=C1c2ccccc2C(O)N1c1ccccc1 (centres undefined) -5%, Cc1ccnc(N2CCCC(C(=O)NCc3cccs3)C2)n1 (centres undefined) -3.11%, O=C(O)CCn1cc(/C=C2\NC(=S)N(c3ccccc3)C2=O)c(-c2ccc(Br)cc2)n1 -0.659%, Cc1noc(C)c1COc1ccc(C(=O)OCC(=O)Nc2c(C)n(C)n(-c3ccccc3)c2=O)cc1 -3.94%, COc1cccc(CNc2ccc(S(N)(=O)=O)cc2)c1OC -1.4%, COc1cc(/C=C/c2nc(N)nc(-c3ccccc3O)n2)cc(OC)c1OC 18.8%, CN=c1scc(-c2ccccc2F)n1/N=C/c1ccc[nH]1 -4.98%, Cc1cc(C)c(NC(=O)CSc2nnc(-c3ccncc3)n2Cc2ccco2)c(Cl)c1 -3.6%, CCOc1ccc(NCc2nnc(SCc3ccccc3Cl)n2-c2ccccc2)cc1 -11.4%, CCc1ccccc1-n1c(SCC(=O)Nc2ccc3c(c2)OCCO3)nc2[nH]ncc2c1=O -7.25%, CCCCn1c(=O)n(CC(=O)Nc2c(CC)cccc2CC)c(=O)c2c1nc(CO)n2CCC 6.15%, CCOC(=O)Cn1c(CN2CCN(c3cccc(Cl)c3)CC2)nc2c1c(=O)[nH]c(=O)n2C -12.4%, Cc1[nH]n(-c2ccccc2)c(=S)c1C=Nc1cccc([N+](=O)[O-])c1 -1.4%, CCOc1ccc(/C(O)=C2/C(=O)C(=O)N(CCCn3ccnc3)C2c2cccs2)cc1Cl (centres undefined) 1.41%, Cc1ccc(S(=O)(=O)N2CCN(C(=O)c3cccc(F)c3)CC2)cc1 -8.47%, O=C(O)c1cc(-c2cccc3ccccc23)nc2ccccc12 -4.24%, Cc1nc(NC(C)c2ccccc2)sc1C(=O)Nc1ccccc1 (centres undefined) 9.94%, CC(C)Sc1nc2sccc2c(=O)n1-c1ccccc1 11.3%, COc1cccc(C(=O)Nc2ccc(NC(=O)C3CC=CCC3C(=O)O)cc2)c1 (centres undefined) 0.016%, CC(C)CN(CC(C)C)C(=S)NC1CCCCC1 -6.14%, O=[N+]([O-])c1ccc(N2CCN(Cc3ccc4c(c3)OCO4)CC2)nc1 -8.55%, O=C(NCc1ccc2c(c1)OCO2)c1cc2c(s1)CS(=O)(=O)C2 -6.5%, COc1ccccc1NC(=O)c1ccc([N+](=O)[O-])o1 57.8%, Cc1c(C(=O)NCc2ccc3c(c2)OCO3)sc2nc(-c3ccccc3)cn12 -10%, COc1cc(C(=O)Nc2ccccc2NC(=O)c2cc(OC)c(OC)c(OC)c2)cc(OC)c1OC 2.37%, Cc1cccc(NC(=O)CN2C(=O)N/C(=C/c3cc(C)n(C(C)C)c3C)C2=O)c1 -10.4%, CCn1c(COc2ccc(C)cc2)nnc1SCC(=O)Nc1ccc2c(c1)OCCO2 -7.64%, COc1ccccc1Nc1nc(NCCCN(C)C)nc(N)c1[N+](=O)[O-] -1.84%, CCN(C(=O)Cn1c([N+](=O)[O-])cnc1C)c1ccccc1 -16.7%, CC(C)(C)c1cnnn1-c1ccc(C(=O)CCl)cc1 3.34%, CC1(C)CC(=O)C2=C(C1)N(c1ccc(F)cc1)C(=O)CC2c1ccccc1 (centres undefined) -4.86%, O=C(COC(=O)c1cnccn1)Nc1ccc(Cl)cn1 -5.03%, Cc1cc(C(=O)CSc2nnc3ccccn23)c(C)n1-c1ccccc1 0.992%, Cc1cc(C(=O)COC(=O)C2CC2)c(C)n1-c1ccc(F)cc1 4.63%, COc1ccc(C(=O)CSc2nc(C)cc(=O)[nH]2)cc1C -1.45%, CC1C=Cc2ccccc2N1C(=O)c1ccccc1 (centres undefined) -3%, O=C(OCCN1CCN(c2ncc(C(F)(F)F)cc2Cl)CC1)c1ccc(Cl)cc1 -3.94%, CCN1CCN(c2cc(C)c3cc(NC(=S)N4CCCC(C)C4)ccc3n2)CC1 (centres undefined) 6.67%, COc1cccc(CC2(CO)CCN(S(=O)(=O)c3ccc(OC)cc3OC)CC2)c1 1.79%, CC(C)CC(C(=O)Nc1cccc(O)c1)N1C(=O)c2ccccc2C1=O (centres undefined) -0.424%, COCCN(C(=O)COC(=O)/C=C/c1ccc(C(F)(F)F)cc1)c1c(N)n(Cc2ccccc2)c(=O)[nH]c1=O 4.7%, Cc1ccccc1OCC(=O)Nc1ccc([N+](=O)[O-])cc1 -3.6%, Cc1ccccc1OCC(=O)OCC(=O)c1ccc(-c2ccccc2)cc1 -2.21%, CN(Cc1ccccc1)C(=O)CCn1c(=O)oc2ccccc21 -5.05%, Cc1ccc(S(=O)(=O)NC(C)(C)CSc2nncn2N)cc1 -12.4%, CC1(C)C=C2C(=NN(c3ccccc3)C(N)=C2C#N)CO1 0.55%, O=C(CCl)Nc1ccccc1C(=O)c1ccccc1 -3.67%, Fc1ccc(-n2cc(CNCCc3ccccn3)c(-c3ccccc3Cl)n2)cc1 6.35%
